AC50 and outcome data for two compounds are collected here from PubChem BioAssay AID2284148 (EPA ToxCast).

Molecules are shown by their SMILES. The source made the active and inactive calls. Rule for the calls: active = hit-call score of the fitted dose curve at least 0.9, where 1 is the maximum; inactive = score below 0.9.

For this experiment, the target named is human Cholecystokinin Receptor CCK1 (CCKA) Agonism, CCKAR (gene 886) (UniProt P32238). Description: ERF_TW_GPCR_hCCKAR: Eurofins (ERF) G Protein-Coupled Receptor (GPCR) Radioligand Binding LeadHunter Assay for human Cholecystokinin Receptor CCK1 (CCKA) Agonism. How it is done: ERF_TW_GPCR_hCCKAR is a biochemical, single-readout assay that uses extracted gene-proteins in a cell-free assay. Measurements were taken 1 hour after chemical dosing in a 96-well plate. See CCK1 (CCKA) Human Cholecystokinin GPCR Binding (Antagonist Radioligand) Assay, Panlabs.ERF_TW_GPCR_hCCKAR is an assay component calculated from the ERF_TW_GPCR_hCCKAR assay. It is designed to measure radioligand binding using a type of binding reporter as detected by scintillation counting with radiometry technology.Data from the assay component ERF_TW_GPCR_hCCKAR was analyzed at the assay endpoint, ERF_TW_GPCR_hCCKAR, in the positive analysis fitting direction relative to DMSO as the negative control and baseline of activity. Using a type of binding reporter, loss-of-signal activity can be used to understand changes in binding as they relate to gene CCKAR. To generalize the intended target to other relatable targets, this assay endpoint is annotated to the gpcr intended target family, where the subfamily is cholecystokinin.
Sequence of human Cholecystokinin Receptor CCK1 (CCKA) Agonism, CCKAR (gene 886) (P32238 whole entry, looked up): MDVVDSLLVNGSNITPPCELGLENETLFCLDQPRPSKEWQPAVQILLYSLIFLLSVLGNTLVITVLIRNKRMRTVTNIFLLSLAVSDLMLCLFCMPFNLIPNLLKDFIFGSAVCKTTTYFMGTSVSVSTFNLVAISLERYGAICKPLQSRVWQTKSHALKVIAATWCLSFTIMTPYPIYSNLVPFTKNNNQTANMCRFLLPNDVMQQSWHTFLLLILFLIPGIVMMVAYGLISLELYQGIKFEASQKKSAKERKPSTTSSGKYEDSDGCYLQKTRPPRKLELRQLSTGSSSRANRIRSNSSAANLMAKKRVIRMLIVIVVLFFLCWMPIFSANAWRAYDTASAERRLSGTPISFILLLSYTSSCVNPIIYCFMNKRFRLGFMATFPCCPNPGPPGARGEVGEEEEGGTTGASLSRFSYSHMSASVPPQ
1321-N1 (human astrocytoma) stably transfected with a plasmid encoding the human recombinant CCK1 receptor are used to prepare membranes in modified HEPES buffer pH 7.4. A 5 ug aliquot of membrane is incubated with 0.11 nM [125I]CCK-8 for […] at 25C. […] Membranes are filtered and washed, the filters are then counted to determine [125I]CCK-8 specifically bound. […]
A word on the AC50: it is the concentration giving half of the maximal activity seen. On to `O=C(/C=C/c1ccc(O)cc1)CC(=O)/C=C/c1ccc(O)cc1`, for which the AC50 is 1990 nM (active). On to `CCCCC[C@H](O)CC(=O)CCc1ccc(O)c(OC)c1`, for which the call was inactive.
